RORgamma inh = ROR gamma (mouse) transcription inhibition | AID 2551 | Potency, µM (series often up to 53.6 µM), actives largely listed as inhibitors | 310,000 tested, 5.4% active | Drosophila S2 Gal4-RORgamma UAS-luciferase reporter, 20 h; also: nearly all actives have a fitted effect of over 60% in size
Target sequence (P51450 whole entry, looked up, the tested form may be a part): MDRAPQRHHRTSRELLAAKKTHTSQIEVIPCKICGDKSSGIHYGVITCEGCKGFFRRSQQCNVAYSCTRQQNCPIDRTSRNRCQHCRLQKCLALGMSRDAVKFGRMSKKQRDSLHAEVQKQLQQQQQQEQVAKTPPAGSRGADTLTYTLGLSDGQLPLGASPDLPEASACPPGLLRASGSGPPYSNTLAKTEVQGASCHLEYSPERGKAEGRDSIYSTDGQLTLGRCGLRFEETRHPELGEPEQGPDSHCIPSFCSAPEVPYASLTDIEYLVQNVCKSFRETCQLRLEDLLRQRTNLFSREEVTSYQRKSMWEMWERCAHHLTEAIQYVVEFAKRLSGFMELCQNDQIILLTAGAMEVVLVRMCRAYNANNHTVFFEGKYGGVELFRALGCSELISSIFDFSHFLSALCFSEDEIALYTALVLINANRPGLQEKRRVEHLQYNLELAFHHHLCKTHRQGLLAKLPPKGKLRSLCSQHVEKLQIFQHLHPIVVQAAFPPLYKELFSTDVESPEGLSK
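A Gal4/UAS one-hybrid system in insect cells: metallothionein-promoter Gal4–ROR gamma fusion plus Photinus luciferase reporter. Copper sulfate 700 uM final, 20 hr ambient incubation, luminescent detection after 10 min with reagent.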
ClpP mod = qHTS Assay for Activators of ClpP; Potency, µM (doses to about 57.5 µM); purified B. subtilis ClpP, FRET peptide cleavage, 20 min; 340,000 tested, 1.9% active; ATP-dependent Clp protease proteolytic subunit (Bacillus subtilis (strain 168)), P80244; active = well fitted falling curve with a large enough effect; inconclusive = small, poorly fitted or top-dose-only effect; inactive = no such curve, though single readings can be large or run the other way; also: the source files actives as falling curves though it sought activators and does not explain the sign; nearly all actives have a fitted effect of over 65% in size
Target sequence (P80244 whole entry, looked up): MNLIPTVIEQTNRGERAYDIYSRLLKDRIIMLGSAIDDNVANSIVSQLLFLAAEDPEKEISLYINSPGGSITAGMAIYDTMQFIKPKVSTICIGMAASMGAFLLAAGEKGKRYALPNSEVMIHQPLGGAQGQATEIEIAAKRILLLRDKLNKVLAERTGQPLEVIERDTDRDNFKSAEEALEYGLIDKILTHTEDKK
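Buffer: 100 mM Tris/HCl pH8, 100 mM KCl, 0.05% low protease BSA, 2.5% glycerol, 0.01% Tween-20. ClpP 10 microg/mL final; 20 min RT; delta FRET normalized to ADEP and DMSO controls.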
Gal4-VP16 FLuc = counter-screen for ROR gamma inhibitors: Gal4-VP16 reporter | Drosophila S2 Gal4-VP16 UAS-luciferase, luminescence, 20 h | Potency, µM (titrated, usually from 53.6 µM), hits mostly inhibitors | 310,000 tested, 3.5% active;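 also: Gal4-VP16 expression switched on by copper sulfate through the metallothionein promoter; nearly all actives have a fitted effect of over 50% in size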
Epigenetic reg = derepresses silenced GFP reporter in murine cells | murine LDR cells, GFP reporter derepression, 30 h | Potency, µM (highest dose often 53.9 µM), actives largely listed as activators | 280,000 tested, 0.2% active; also: nearly all actives have a fitted effect of over 60% in size
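Reporter derepression read as number of fluorescent GFP-positive objects, 20-120 um in size, counted by laser-scanning cytometer. Mouse LDR line with an epigenetically silenced CMV-GFP locus; compound incubation 30 h, 37 C.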
Sfp PPTase inh = blocks B. subtilis Sfp PPTase activity; Q9F4F7; Biochemical Sfp PPTase activity, qHTS; Potency, µM, usual class: inhibitors; 310,000 tested, 3.5% active; AID 1490;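 also: the enzyme is Sfp with the accession as filed and its product quenches rhodamine fluorescence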
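With Hepes-Na pH 7.6 buffer containing 10 mM MgCl2, Sfp (15 nM) modified BHQ-2-YbbR (12.5 uM) using rhodamine-CoA (5 uM). Two reads 30 minutes apart at 525/598 nm yielded each well's rate.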
PINK1 expr mod = changes PINK1 expression | PINK1 immunofluorescence, high-content cytometry, 24 h | 410,000 tested, 0.2% active | Potency, µM (series often up to 76.6 µM), actives largely listed as activators; active = well fitted activation curve with a large enough effect; inconclusive = small, poorly fitted or top-dose-only effect; cell line not stated here; also: nearly all actives have a fitted effect of over 65% in size
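Compound titrations (5 concentrations, 24 h) on a stable cell line; DMSO and CCCP controls. Endpoint: fixed-cell PINK1 immunofluorescence with mitochondrial, cell and nuclear markers, scanned by microplate cytometer.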
Numbers stand for hits; . = inactive; ? = inconclusive; / = no result given; ! = not confirmed by another sample; [ ] = another dose, or the depositor's remark. Shown are actives, neighbours in structure and some others; about 8.1% of the full set was active somewhere. Unless noted, calls follow the shape of the dose curve; as a rule, active = well fitted curve in the direction sought with a large enough effect; inconclusive = small, poorly fitted or top-dose-only effect, or another doubt; inactive = no such curve, though single readings can be large; an effect the other way counts as inactive or inconclusive.

SMILES	RORgamma inh	ClpP mod	Gal4-VP16 FLuc	Epigenetic reg	Sfp PPTase inh	PINK1 expr mod
CCN(CC)c1ccc(/C=N/NC(=S)NCc2ccccc2)c(O)c1	8.9µM	?	7.1µM	.	.	.
Cc1ccc(CCNC(=O)c2ccc(Cn3c(=O)c4cccn4c4cccnc43)cc2)cc1	/	.	/	.	/	.
Clc1ccc2[nH]c(-c3ccccc3)cc2c1	.	28µM	.	.	.	.
Cc1c(C(=O)NCc2ccccc2)sc2nc[nH]c(=O)c12	/	.	/	.	/	.
CCCCN(C)CCCNC(=O)C1CCN(c2nc3ccc(CC)cc3s2)CC1	/	.	/	.	/	.
c1coc(-c2nnc(-c3ccco3)nn2)c1	?	/	?	/	.	.
Cc1ccc(/C=C/c2ccc3cccc(O)c3n2)s1	14µM	/	?	/	.	.
CN1CCN(CCn2c(=S)[nH]c3ccccc3c2=O)CC1	.	.	.	/	.	.
Fc1ccc(/C=C\c2nccc3c2[nH]c2ccccc23)cc1	1.8µM	.	?	.	?	.
O=C(N/N=C/c1cnc(N2CCCCC2)s1)c1ccc(C(F)(F)F)cc1	2µM	.	3.5µM	.	.	7.1µM
O=c1cc(-c2ccccc2)c2ccc(O)c(CN3CCCCC3)c2o1	.	.	.	.	.	.
CN1CCN(c2ncc3nc(CCc4ccccc4)c(=O)n(CCc4ccccc4)c3n2)CC1	.	/	.	/	.	.
O=C(Nc1cccc(S(=O)(=O)N2CCCCC2)c1)c1ccc([N+](=O)[O-])o1	10µM	.	?	.	.	.
CCc1cccc(C)c1NC(=S)NCc1ccccc1	3.5µM	.	32µM	.	.	.
Cc1ccc(S(=O)(=O)Nc2ccc(O)c3cccnc23)cc1	10µM	/	?	/	.	.
CCc1ccccc1Nc1nc2ccccc2c2nncn12	/	.	/	.	/	.
CCOc1ccccc1C(=O)NCCN1CCC(n2c(=O)[nH]c3ccccc32)CC1	/	2.8µM	/	/	/	.
CC(CC(=O)Nc1nc2ccccc2[nH]1)c1ccccc1 (stereo unspecified)	?	.	4.47µM	.	.	.
Cc1cc(=O)[nH]c(NN=C2C3CC4CC(C3)CC2C4)n1	.	.	.	.	44.7µM	.
Nc1nc2sc3c(c2cc1C(=O)NCC(=O)O)CCCC3	10µM	.	?	/	.	.
Cc1cc(O)c(C(c2ccccc2Cl)N2CCN(c3ccccc3)CC2)c(=O)n1Cc1ccco1 (stereo unspecified)	/	.	/	.	/	.
O=C(CSc1nnc(Cn2c(=O)sc3ccccc32)n1-c1ccccc1)Nc1nccs1	.	.	.	.	79µM	.
CN(Cc1ccc(F)cc1)S(=O)(=O)c1nnc(NC(=O)c2ccccc2Cl)s1	/	.	/	.	/	.
CC1CN(S(=O)(=O)c2ccc(C(=O)Nc3nnc(-c4ccco4)o3)cc2)CC(C)O1 (stereo unspecified)	1µM	/	3.2µM	.	.	.
Cc1ccc(-c2cn(-c3ccccc3)c(SCC(=O)NC3CCS(=O)(=O)C3)n2)cc1C (stereo unspecified)	12.6µM	.	?	.	.	.
SMILES	RORgamma inh	ClpP mod	Gal4-VP16 FLuc	Epigenetic reg	Sfp PPTase inh	PINK1 expr mod
CCn1nnc2c(N3CCCC3)ncnc21	/	.	/	/	/	.
CCCC(=O)Nc1ccccc1C(=O)OCc1cc(=O)n2nc(C(C)C)sc2n1	/	.	/	.	/	.
Cc1c(C(=O)N2CCCC(C)C2)sc2ncnc(N3CCCCC3C)c12 (stereo unspecified)	.	/	.	.	79.4µM	.
COc1ccc(N2CCN(C(=O)CCn3cnc4onc(-c5ccc(F)cc5)c4c3=O)CC2)cc1	/	.	/	.	/	.
CCOc1ccc(C2C(C(=O)Nc3ccc(C)cc3C)=C(C)Nc3c(C(=O)Nc4ccc(C)cc4)cnn32)cc1OC (stereo unspecified)	/	.	/	.	/	.
Cc1c(C(=O)N2CC3CCC2C3)sc2ncnc(NCCc3ccccn3)c12 (stereo unspecified)	/	/	/	/	/	.
O=c1[nH]c2ccccc2c2ccccc12	.	.	.	.	.	.
O=C(NN=C1CCCC1)c1cc(-c2ccc(F)cc2)nc2ccccc12	?	/	.	.	.	.
CN(CCO)C(=O)c1cn(C2CCCN(Cc3ccc4ccccc4c3)C2)nn1 (stereo unspecified)	/	/	/	/	/	.
COC(=O)C1=C(C)NC2=C(C(=O)CCC2)C1c1cn(Cc2ccc(Cl)cc2Cl)nc1-c1ccccc1 (stereo unspecified)	.	18µM	.	.	.	.
O=C(NCCN1CCCC(O)C1)c1cc(COc2ccc(F)cc2Cl)on1 (stereo unspecified)	.	.	.	/	.	.
Cc1nn(CCCC(=O)Nc2cccc(F)c2)c(=O)c2c1sc1ccccc12	/	.	/	.	/	.
CCN1C(=O)C(NC(C)=O)c2cc(Br)ccc21 (stereo unspecified)	.	.	.	.	.	.
Cc1cc(C)cc(N2C(=O)N(c3ccccc3C)C3CS(=O)(=O)CC32)c1 (stereo unspecified)	.	.	.	.	.	/
O=C(N/N=C/c1cc(Br)ccc1OC(=O)c1ccc(Br)cc1)c1ccncc1	2.82µM	/	5.01µM	/	.	.
Cc1ccc(/C=N/NC(=O)c2cccc(S(=O)(=O)Nc3ccccc3Cl)c2)s1	7.1µM	.	5µM	.	.	.
CCOc1cc(/C=C2/SC(=S)NC2=O)ccc1OC(=O)c1ccco1	?	/	.	.	40µM	.
CCOc1ccc(NC(=O)Cn2c(C)cc3ccccc3c2=O)cc1	/	.	/	.	/	.
O=C(Nc1ccc(NC(=O)c2ccccc2F)cn1)c1ccco1	14µM	/	13µM	/	.	.
Cc1nn(-c2ccccc2)c(C)c1/C=N/n1c(-c2ccccc2Br)n[nH]c1=S	?	.	.	.	?	.
Fc1ccc(C2NC(=S)NC3=C2N2CCC3CC2)cc1 (stereo unspecified)	.	.	.	.	.	/
CCc1nnc(NC(=O)CSc2nc(-c3ccccc3)cc(-c3ccc(OC)cc3)c2C#N)s1	.[10 µM]	.	.	?	.	.
CCC(=O)NC(=S)N1CCN(c2ccc([N+](=O)[O-])cc2Cl)CC1	3.98µM	.	15.8µM	.	.	.
O=C(Nc1ccc(NC(=O)C2CC2)cn1)c1ccccc1	13µM	/	0.1µM	/	.	.
Cc1ccc(S(=O)(=O)N2CCN(c3ncnc4sccc34)CC2)cc1	?	.	5µM	/	.	.
Cc1ccc(NC(=O)CN2C(=O)NC(C)(c3ccc(Cl)cc3)C2=O)cc1 (stereo unspecified)	.	/	.	/	.	.
COc1ccc(NC(=O)CC2C(=O)N(C)C(=S)N2CCc2ccccc2F)cc1 (stereo unspecified)	.	/	.	.	.	16µM
CC1(C)Cc2c(sc3ncn(N)c(=N)c23)CO1	.	.	.	.	.	.
COC(=O)c1cc(C#N)c(N(C)Cc2ccccc2)nc1C	?	?	?	.	.	.
CCCCNC(=O)c1cnc2sc(N3CCCCCC3)nn2c1=O	/	25µM	/	.	/	.
